The values below come from ChEMBL document CHEMBL3988442, “University of Dundee, Small-Polar-MMV Screening Library” (2021).

The target in this assay is AMP-activated protein kinase, AMPK (Homo sapiens) (UniProt P54646+O43741+P54619+Q9UGJ0+Q9Y478+Q13131+Q9UGI9). Nature of the assay: AMP-dependent Kinase enzyme assay. An in vitro enzyme assay that detects ADP turnover that is directly proportional to AMPK activity. This uses naive AMPK that is activated during the assay with MK-8722. Format: functional. Also on record: scale not given: direction of the effect not stated beside the values. The conditions noted are these: 30 µM.
Consider `COc1c(C2CCCN2CC(=O)N(C)c2nccs2)c(C)nn1C` (centres undefined), for which the Percent Effect was found to be 5.92%. Then `Cc1cc(CC(=O)NC2CCCN(c3ccccc3F)C2=O)n[nH]1` (centres undefined), with 10.6%; and `CN(C)Cc1ccc(C(=O)N2CCCC(COc3ccc(F)cc3)C2)o1` (centres undefined), with 7.84%; and `CC(C)Oc1cccc(CN(C)C(=O)Nc2cccn(C)c2=O)c1`, with -63%.

Take `O=C(NCc1csc2ccc(Cl)cc12)c1cc2n(n1)CCNC2`: the Percent Effect amounted to 10.6%. As to `Cc1ccc(S(=O)(=O)N2CCN(Cc3ccncc3)CC2)c(Cl)c1`, the Percent Effect is -6.37%.

As for `CCc1cc(N2CCC(NCc3ccc(C)o3)CC2)ncn1`, the Percent Effect was 6.83%. Then `CN(Cc1nc(C(C)(C)C)no1)C1CCS(=O)(=O)C1` (centres undefined), with 2.12%; and `O=C1CCC(=O)N1CCn1nnc(-c2ccc(Br)cc2)n1`, with -9.11%; and `CSCCN1CCC(NC(=O)c2cccc(C3CCCNC3)c2)CC1` (centres undefined), with -2.91%. Then `COc1ccc(CCn2cnc(C#N)n2)cc1`, with -6.21%. Then `CC(C)C(C)NC(=O)Nc1cccc(OCC#N)c1` (centres undefined), with -3.11%; and `O=C1NCCN(C(=O)CN2CCOC2=O)C1c1cccc(F)c1` (centres undefined), with -8.21%. As to `CCc1nc(C)c(CC(=O)N2CCC3(CC2)OCCCC3OC)c(=O)[nH]1` (centres undefined), the Percent Effect is -123%. Turning to `Cc1nn(C)c(C)c1CC(=O)NCC1(C(N)=O)CCOCC1`, the Percent Effect was -4.43%. Then `CS(=O)(=O)c1ccccc1N[C@@H]1c2ccccc2C[C@@H]1O`, with -13.1%. Then `CN(Cc1cc(Br)c2c(c1)OCO2)Cc1cscn1`, with -9.1%; and `CCNC(=O)c1ccc(NC(=O)N(C)Cc2cccn2C)c(C)c1`, with 12.2%. Then `NC(=O)CN1CCc2c(Br)ccc(F)c2C1`, with 1.51%; and `CC(=O)N1CCc2c(nc(N(C)C)nc2NCCCn2ccnc2)C1`, with 2.43%; and `CC(NC(=O)NC1CCN(Cc2ccncc2)CC1)c1ccccc1F` (centres undefined), with -3.35%.

With `C[C@@H]1CN(C(=O)C2(Cn3cccn3)CC2)CC[C@@]1(O)C1CC1`, the Percent Effect is -6.74%. Then `CN(C)S(=O)(=O)N1CC[C@]2(O)CCN(c3cc(C#N)ccn3)C[C@@H]2C1`, with -3.03%; and `COc1ccc(O)c(C(=O)NCC2CCCN(C3CCOCC3)C2)c1` (centres undefined), with 12.5%; and `CC(C)c1ccc(/C=C/CC(=O)NC2CCS(=O)(=O)CC2)cc1`, with -2.16%. Then `CN1C[C@H](c2ccccc2)[C@H]2CN(C(=O)Cc3cccc(O)c3)CC[C@H]21`, with 15.8%.

In the case of `CC(C)Cc1cc(C(=O)N2CCC(Cc3cnn(C)c3)C2)cc(O)n1` (centres undefined), the Percent Effect was -2.83%.

Regarding `c1ccc(CCCn2ccnc2-c2cn(C3CCNCC3)nn2)nc1`, the Percent Effect is -13.8%.

On to `Cc1nc(C)c(C(=O)N2C[C@@H](C(=O)O)[C@H](C3CC3)C2)s1`, for which the Percent Effect was determined as 7.29%. Then `CC1(C)Cc2nc(C(C)(C)C)ncc2C(NC(=O)Cc2nnn[nH]2)C1` (centres undefined), with -20.8%. On to `COc1ccc(S(=O)(=O)N2CCOC(C)(C(N)=O)C2)cc1` (centres undefined), for which the Percent Effect stood at 15.5%.

In the case of `CCn1cnnc1CCNC(=O)CCNC(=O)c1ccccc1F`, the Percent Effect is -0.474%. Then `NCc1ccnc(Oc2ccc(F)cc2)c1`, with 14.1%; and `CC(=O)N[C@@H]1CN(C(=O)c2cccc(C)c2)C[C@H]1O`, with 8.23%; and `O=C(CCn1ccc2ncccc2c1=O)N1CCCC1`, with -3.54%. Then `CN1CC=C(CCN(C)C(=O)CCc2ccccc2)CC1`, with -0.771%; and `COCCN1C[C@H]2CC[C@@H]1CN(C(=O)CCc1n[nH]c(C)c1C)C2`, with -0.161%; and `CCc1n[nH]c(C(=O)NCCn2ccnc2C)c1C`, with -2.67%.

`CC(c1nnc(-c2ccccc2)o1)N1CCC(Nc2ccccc2)CC1` (centres undefined): the Percent Effect is 4.64%.
